This note sets out measurements from ChEMBL document CHEMBL3988442, “University of Dundee, Small-Polar-MMV Screening Library” (2021).

Structures are written as SMILES. For some assays here: Entries with a potency or affinity are not part of this list.

Holding throughout (parameters): scale not given: direction of the effect not stated beside the values
Assay [1] concerns the target Protein translocase subunit SecA (Escherichia coli (strain K12)) (UniProt P10408). Put plainly: Assay to Identify E. coli SecA ATPase Inhibitors. Format: functional. The conditions noted are these: 30 µM.
The target in assay [2] is T1, Ubiquitin-activating enzyme e1, putative (Leishmania donovani (strain BPK282A1)) (UniProt E9BSI1).
T1 sequence (whole entry): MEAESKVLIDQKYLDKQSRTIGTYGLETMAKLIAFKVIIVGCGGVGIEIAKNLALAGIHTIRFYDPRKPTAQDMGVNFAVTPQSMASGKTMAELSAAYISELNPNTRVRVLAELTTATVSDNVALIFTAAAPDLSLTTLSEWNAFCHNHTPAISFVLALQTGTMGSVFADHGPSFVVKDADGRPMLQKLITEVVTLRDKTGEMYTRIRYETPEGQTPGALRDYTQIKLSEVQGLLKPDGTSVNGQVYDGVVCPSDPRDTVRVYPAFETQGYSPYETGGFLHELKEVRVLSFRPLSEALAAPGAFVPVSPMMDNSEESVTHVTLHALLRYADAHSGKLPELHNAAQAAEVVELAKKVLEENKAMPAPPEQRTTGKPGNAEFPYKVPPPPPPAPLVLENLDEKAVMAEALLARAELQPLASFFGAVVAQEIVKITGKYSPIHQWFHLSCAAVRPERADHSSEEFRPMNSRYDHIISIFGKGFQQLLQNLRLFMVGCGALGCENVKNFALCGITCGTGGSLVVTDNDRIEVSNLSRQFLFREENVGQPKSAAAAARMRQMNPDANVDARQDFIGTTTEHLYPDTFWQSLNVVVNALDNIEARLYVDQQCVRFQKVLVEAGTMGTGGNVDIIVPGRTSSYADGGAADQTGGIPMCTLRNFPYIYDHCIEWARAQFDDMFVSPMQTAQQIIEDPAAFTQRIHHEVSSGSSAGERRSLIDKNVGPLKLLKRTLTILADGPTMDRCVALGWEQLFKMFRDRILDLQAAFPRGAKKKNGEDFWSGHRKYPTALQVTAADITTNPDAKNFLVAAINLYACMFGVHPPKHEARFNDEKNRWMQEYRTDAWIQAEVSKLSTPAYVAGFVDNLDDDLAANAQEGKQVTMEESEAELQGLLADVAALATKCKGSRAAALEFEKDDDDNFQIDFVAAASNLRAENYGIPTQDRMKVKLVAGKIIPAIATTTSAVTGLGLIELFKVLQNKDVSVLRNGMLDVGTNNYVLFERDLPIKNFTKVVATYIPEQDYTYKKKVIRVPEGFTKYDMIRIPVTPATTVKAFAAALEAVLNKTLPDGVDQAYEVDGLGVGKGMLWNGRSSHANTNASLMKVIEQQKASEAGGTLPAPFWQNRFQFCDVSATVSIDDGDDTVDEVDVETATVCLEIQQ
Put plainly: Leishmania donovani Ubiquitin Activating Enzyme (LdE1). Format: functional. The note with it: 30 µM.

Assay [3] deals with AMP-activated protein kinase, AMPK (Homo sapiens) (UniProt P54646+O43741+P54619+Q9UGJ0+Q9Y478+Q13131+Q9UGI9). Put plainly: AMP-dependent Kinase enzyme assay. An in vitro enzyme assay that detects ADP turnover that is directly proportional to AMPK activity. This uses naive AMPK that is activated during the assay with MK-8722. Type of assay: functional. The note with it: 30 µM.

For assay [4], the target named is Sialic acid-binding Ig-like lectin 9 (Homo sapiens) (UniProt Q9Y336). Put plainly: Hs-Siglec9 ALPHAscreen SOP 20170721. The note with it: 10 µM.
Sialic acid-binding Ig-like lectin 9 (Homo sapiens), sequence (Q9Y336 whole entry): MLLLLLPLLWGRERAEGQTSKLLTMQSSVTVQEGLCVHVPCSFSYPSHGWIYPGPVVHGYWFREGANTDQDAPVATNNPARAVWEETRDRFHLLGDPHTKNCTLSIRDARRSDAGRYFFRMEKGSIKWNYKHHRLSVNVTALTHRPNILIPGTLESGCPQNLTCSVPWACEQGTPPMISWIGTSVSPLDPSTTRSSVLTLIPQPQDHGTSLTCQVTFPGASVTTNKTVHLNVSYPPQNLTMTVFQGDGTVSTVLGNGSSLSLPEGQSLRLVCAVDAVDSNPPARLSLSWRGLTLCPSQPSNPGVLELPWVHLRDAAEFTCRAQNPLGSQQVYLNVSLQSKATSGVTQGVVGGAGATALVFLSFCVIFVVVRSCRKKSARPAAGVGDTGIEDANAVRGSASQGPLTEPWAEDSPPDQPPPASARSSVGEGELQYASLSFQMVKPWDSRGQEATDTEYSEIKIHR
A further assay deals with Trypanosoma cruzi. Put plainly: Trypanosoma cruzi phosphomannomutase and mannose-1-phosphate guanylyltransferase assay. Type of assay: functional. The note with it: 10 µM.
Assay [5] deals with T2, Arginase-2, mitochondrial (Homo sapiens) (UniProt P78540).
T2 sequence (whole entry): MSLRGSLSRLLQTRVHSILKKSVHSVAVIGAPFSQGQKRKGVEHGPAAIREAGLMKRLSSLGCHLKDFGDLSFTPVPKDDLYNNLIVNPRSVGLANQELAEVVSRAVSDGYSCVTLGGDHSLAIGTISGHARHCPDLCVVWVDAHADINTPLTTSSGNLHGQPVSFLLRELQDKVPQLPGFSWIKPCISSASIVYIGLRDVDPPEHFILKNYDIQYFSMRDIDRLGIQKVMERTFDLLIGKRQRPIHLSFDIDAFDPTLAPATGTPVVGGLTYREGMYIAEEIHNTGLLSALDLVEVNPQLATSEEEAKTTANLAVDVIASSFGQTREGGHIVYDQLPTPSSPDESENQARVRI
Put plainly: in vitro enzyme assay to detect the production of urea directly proportional to the activity of Arginase II. Further: in the data most compounds retested in dose-response had high values. The note with it: 33.3 µM. Format: functional.

For assay [6], the target named is T3, Proteasome subunit beta (Trypanosoma cruzi) (UniProt O96673).
T3 sequence (whole entry): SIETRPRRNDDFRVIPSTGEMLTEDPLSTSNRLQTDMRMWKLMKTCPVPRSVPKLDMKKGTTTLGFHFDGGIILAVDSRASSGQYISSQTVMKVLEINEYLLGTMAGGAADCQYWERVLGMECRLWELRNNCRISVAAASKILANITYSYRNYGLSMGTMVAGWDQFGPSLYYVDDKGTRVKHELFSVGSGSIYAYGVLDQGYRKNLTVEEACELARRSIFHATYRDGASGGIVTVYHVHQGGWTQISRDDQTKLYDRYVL
Put plainly: Trypanosoma cruzi proteasome chymotrypsin-like activity (TcProtChymo) assay. Further: in the data most compounds retested in dose-response had high values. Format: functional. The conditions noted are these: 9.37 µM.

For a further assay, the species on record is Homo sapiens. Put plainly: To identify inhibition of the IFN signalling (Jak-Stat) pathway via expression of an eGFP reporter gene under the control of an IFN-stimulated response element (ISRE) containing MxA promoter. Type of assay: functional. The conditions noted are these: 30 µM.
Assay [7] concerns the target T4, Tyrosyl-tRNA synthetase, putative (Trypanosoma cruzi (strain CL Brener)) (UniProt Q4DSP6).
T4 sequence (whole entry): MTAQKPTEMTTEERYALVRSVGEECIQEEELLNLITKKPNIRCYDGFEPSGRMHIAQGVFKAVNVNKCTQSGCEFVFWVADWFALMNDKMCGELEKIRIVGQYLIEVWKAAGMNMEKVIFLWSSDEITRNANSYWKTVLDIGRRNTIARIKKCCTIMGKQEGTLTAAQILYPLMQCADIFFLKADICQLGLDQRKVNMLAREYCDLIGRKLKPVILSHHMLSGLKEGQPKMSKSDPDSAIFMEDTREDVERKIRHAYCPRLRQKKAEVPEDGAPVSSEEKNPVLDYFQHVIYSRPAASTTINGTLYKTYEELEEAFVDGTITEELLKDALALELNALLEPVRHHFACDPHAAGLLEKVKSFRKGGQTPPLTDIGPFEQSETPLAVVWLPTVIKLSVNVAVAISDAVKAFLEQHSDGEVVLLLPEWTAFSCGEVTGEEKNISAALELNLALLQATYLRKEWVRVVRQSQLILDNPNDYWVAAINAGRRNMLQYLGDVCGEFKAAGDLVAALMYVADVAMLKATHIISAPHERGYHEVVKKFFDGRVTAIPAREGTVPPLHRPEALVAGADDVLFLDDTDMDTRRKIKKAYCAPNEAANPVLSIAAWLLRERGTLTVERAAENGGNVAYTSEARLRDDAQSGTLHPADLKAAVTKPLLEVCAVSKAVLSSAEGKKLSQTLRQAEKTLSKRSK
Put plainly: Trypanosoma cruzi tyrosyl tRNA synthetase (TcYRS) _High Tyrosine SOP. Further: in the data most compounds retested in dose-response had high values. Type of assay: functional. The note with it: 30 µM.

Assay [8] deals with T4, Tyrosyl-tRNA synthetase, putative (Trypanosoma cruzi (strain CL Brener)). Put plainly: Trypanosoma cruzi tyrosyl tRNA synthetase (TcYRS) SOP. Type of assay: functional. The note with it: 30 µM.
Assay [9] deals with Chromo domain-containing protein 1 (Saccharomyces cerevisiae (strain ATCC 204508 / S288c) (Baker's yeast)) (UniProt P32657). Put plainly: ScCHD-1 Enzyme Inhibition Assay. Further: in the data most compounds retested in dose-response had high values. The note with it: 30 µM. Format: functional.
Chromo domain-containing protein 1 (Saccharomyces cerevisiae (strain ATCC 204508 / S288c) (Baker's yeast)), sequence (P32657 whole entry, the tested form may be a part): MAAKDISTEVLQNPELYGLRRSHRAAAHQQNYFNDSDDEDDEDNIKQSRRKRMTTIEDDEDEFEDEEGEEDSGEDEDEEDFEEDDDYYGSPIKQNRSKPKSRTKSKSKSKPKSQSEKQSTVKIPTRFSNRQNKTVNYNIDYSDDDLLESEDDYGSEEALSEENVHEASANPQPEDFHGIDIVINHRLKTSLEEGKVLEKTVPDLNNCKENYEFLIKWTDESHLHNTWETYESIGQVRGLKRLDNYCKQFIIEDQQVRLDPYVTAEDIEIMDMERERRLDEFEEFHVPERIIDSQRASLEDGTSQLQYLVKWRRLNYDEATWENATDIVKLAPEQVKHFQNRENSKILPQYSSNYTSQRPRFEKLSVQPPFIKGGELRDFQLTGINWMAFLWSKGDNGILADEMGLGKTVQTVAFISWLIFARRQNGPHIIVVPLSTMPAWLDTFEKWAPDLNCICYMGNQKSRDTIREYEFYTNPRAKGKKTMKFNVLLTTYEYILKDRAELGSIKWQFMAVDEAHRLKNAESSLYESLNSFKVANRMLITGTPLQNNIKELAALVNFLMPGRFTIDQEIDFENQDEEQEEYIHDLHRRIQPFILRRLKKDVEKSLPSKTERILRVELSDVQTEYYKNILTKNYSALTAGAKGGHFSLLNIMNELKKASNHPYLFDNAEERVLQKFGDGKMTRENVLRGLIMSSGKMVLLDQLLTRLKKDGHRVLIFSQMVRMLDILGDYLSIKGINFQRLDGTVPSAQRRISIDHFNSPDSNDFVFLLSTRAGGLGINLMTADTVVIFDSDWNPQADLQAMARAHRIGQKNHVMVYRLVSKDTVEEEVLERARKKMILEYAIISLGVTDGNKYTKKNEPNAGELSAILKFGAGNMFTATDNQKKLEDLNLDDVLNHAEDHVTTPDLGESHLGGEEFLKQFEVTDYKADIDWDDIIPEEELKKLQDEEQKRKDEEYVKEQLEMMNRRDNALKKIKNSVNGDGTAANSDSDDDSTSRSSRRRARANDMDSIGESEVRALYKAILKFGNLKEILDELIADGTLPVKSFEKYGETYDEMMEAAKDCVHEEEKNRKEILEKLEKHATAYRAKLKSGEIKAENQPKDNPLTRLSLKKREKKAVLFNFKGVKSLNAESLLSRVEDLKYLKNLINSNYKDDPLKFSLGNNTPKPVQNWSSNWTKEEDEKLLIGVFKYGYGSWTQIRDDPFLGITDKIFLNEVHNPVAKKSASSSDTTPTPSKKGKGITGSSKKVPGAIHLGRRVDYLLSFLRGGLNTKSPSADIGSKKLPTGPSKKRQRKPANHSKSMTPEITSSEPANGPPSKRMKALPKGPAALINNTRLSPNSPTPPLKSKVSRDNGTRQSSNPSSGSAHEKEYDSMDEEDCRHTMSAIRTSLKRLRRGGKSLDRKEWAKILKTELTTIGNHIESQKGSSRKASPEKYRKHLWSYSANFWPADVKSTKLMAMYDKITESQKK

Protein translocase subunit SecA (Escherichia coli (strain K12)), sequence (P10408 whole entry): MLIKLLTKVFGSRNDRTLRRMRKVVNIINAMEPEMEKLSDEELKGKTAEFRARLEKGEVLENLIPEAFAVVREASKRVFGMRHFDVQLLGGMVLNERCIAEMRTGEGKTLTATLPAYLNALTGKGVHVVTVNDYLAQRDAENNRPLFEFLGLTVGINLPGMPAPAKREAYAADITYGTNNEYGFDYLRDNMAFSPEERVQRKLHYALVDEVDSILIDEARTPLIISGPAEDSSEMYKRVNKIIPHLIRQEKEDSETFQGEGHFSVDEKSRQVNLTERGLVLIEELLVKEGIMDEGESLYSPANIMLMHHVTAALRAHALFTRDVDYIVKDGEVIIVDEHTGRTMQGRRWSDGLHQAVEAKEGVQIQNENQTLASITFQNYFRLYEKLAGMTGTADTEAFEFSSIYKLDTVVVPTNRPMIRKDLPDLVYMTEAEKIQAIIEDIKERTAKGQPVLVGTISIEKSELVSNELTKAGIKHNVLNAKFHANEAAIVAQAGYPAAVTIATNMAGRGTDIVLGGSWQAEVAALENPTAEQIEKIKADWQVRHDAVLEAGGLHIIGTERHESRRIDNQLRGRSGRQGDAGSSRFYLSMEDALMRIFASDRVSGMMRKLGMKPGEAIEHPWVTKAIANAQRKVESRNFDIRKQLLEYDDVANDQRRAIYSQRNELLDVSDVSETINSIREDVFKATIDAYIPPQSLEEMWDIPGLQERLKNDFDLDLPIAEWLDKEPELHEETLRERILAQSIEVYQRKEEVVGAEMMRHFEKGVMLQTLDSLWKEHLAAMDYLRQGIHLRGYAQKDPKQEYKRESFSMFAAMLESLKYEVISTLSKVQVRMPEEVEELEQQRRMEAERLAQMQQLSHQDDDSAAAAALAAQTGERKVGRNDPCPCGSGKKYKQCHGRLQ

With `Cc1n[nH]cc1CNc1ccc2c(c1)CN(C(=O)OC(C)(C)C)CC2`, the Percent Effect in [1] was -2.19%; in assay [2] it was 5.2%; in [3], -9.51%; in assay [4], 0.686%; in the assay with Trypanosoma cruzi it was 2.26%; in [5] it was -8.28%. Moreover, the Percent Effect in [6] is 15.5%; in the assay listed under Homo sapiens, 68.8%; in assay [7], 2.15%; in assay [8] it was 3.7%; in [9], -6.66%.
As for `CC(C)N(C)Cc1cnc2n1CCN(CCc1ccccc1)C2`, the Percent Effect is -3.87% in assay [1]; 5.41% in assay [2]; 23.2% in assay [3]; -2.38% in assay [4]; 0.586% in the assay with Trypanosoma cruzi; -2.92% in assay [5]. Besides, the Percent Effect in assay [6] was 9.04%; in the assay filed under Homo sapiens it was -8.89%; in assay [7], 6.93%; in assay [8] it was 8.54%; in [9], 0.182%.
In the case of `CCOCC(O)CN1CCN(C(=O)CC(C)(C)C)CC1` (stereo not given), the Percent Effect in assay [1] was -3.75%; in [2], -2.7%; in [3], -10.6%; in assay [4] it was 5.4%; in the assay on Trypanosoma cruzi, -1.98%; in assay [5] it was 0.401%. The Percent Effect in assay [6] was -7.75%; in the assay listed under Homo sapiens, 0.227%; in assay [7], 2.46%; in assay [8], 3.7%; in assay [9], 1.7%.
Regarding `CCCc1noc(CN2CCCC2c2ccsc2)n1` (stereo not given), the Percent Effect was -2.78% in assay [1]; -10.1% in assay [2]; -1.69% in assay [3]; -2.76% in assay [4]; 1.04% in the assay on Trypanosoma cruzi; -8.37% in assay [5]. In addition, the Percent Effect in [6] came to 3.19%; in the assay listed under Homo sapiens, 11.1%; in assay [7] it was 0.493%; in assay [8], 1.27%; in assay [9], 6.54%.
As to `Cn1cc(S(=O)(=O)N2CCCC2CC(=O)c2cccs2)cn1` (stereo not given), the Percent Effect in assay [1] is 2.62%; in assay [2], 0%; in assay [3], 0.659%; in assay [4], -5.21%; in the assay with Trypanosoma cruzi, -5.79%; in [5], 1.43%. Moreover, the Percent Effect in assay [6] is 14.8%; in the assay filed under Homo sapiens, 11.2%; in assay [7], 2.65%; in [8], 4.88%; in assay [9], -3.57%.
As to `Cc1ccc(CN2CCC3(C2)C(=O)N(CC(C)C)c2ccccc23)s1` (stereo not given), the Percent Effect was -1.13% in [1]; -16.2% in assay [2]; -0.146% in assay [3]; 1.8% in [4]; -6.25% in the assay on Trypanosoma cruzi; 3.75% in assay [5]. The Percent Effect in [6] is 7.02%; in the assay listed under Homo sapiens, 7.39%; in assay [7], 10.9%; in [8], 13.4%; in [9], -7.96%.
As for `Cc1nccn1C1CCCN(C(=O)c2cc3ccccc3[nH]2)C1` (stereo not given), the Percent Effect is -6.7% in assay [1]; 2.53% in assay [2]; -10.1% in assay [3]; 1.72% in [4]; -2.74% in the assay on Trypanosoma cruzi; 0.76% in [5]. Also, the Percent Effect in assay [6] is -4.83%; in the assay filed under Homo sapiens, 27.9%; in [7] it was -2.46%; in assay [8], -3.8%; in [9] it was -6.65%.
Take `CCCc1n[nH]c(C2CN(Cc3nnc(C4CC4)o3)CCO2)n1` (stereo not given): the Percent Effect in [1] was -3.64%; in [2] it was 5.06%; in assay [3], -4.65%; in assay [4], 2.18%; with Trypanosoma cruzi, 4.25%; in assay [5], -1.9%. The Percent Effect in [6] is -0.409%; in the assay filed under Homo sapiens, 3.77%; in [7], 3.45%; in [8] it was 8.86%; in assay [9], -0.679%.
`CNC(=O)CC1CC2(CCN(Cc3nccs3)CC2)c2ccccc21` (stereo not given): the Percent Effect is -3.09% in assay [1]; 16.2% in [2]; -8.78% in assay [3]; 1.43% in assay [4]; 3.52% in the assay on Trypanosoma cruzi; 3.75% in assay [5]. The Percent Effect in [6] is 11.8%; in the assay filed under Homo sapiens it was -4.56%; in [7], 7.92%; in assay [8], 8.54%; in [9], -7.65%.
`Cc1ccsc1CNC(=O)Cc1c(C)nc2c(c1C)c(=O)[nH]n2C`: the Percent Effect was -4.14% in assay [1]; 10.4% in assay [2]; 5.94% in [3]; 8.57% in [4]; -2.06% in the assay on Trypanosoma cruzi; 2.32% in assay [5]. Further, the Percent Effect in assay [6] is 5.25%; in the assay filed under Homo sapiens, 21.2%; in [7], 2.86%; in assay [8], 11.8%; in [9], -20.4%.
